Measured values as given in ChEMBL document CHEMBL3988442, “University of Dundee, Small-Polar-MMV Screening Library” (2021).
About 950 (1.4%) of roughly 69,000 compounds showed an effect of 50% or more. What follows is part of a selection rich in strong results, with near analogues and random picks from the rest.

Each compound was assayed on Mycobacterium tuberculosis (assay: Cornell M. t heat shock assay; further: in the data most compounds retested in dose-response had high values).
Format: functional, organism-based
Set-up: dose or concentration left out as unconfirmed
With `Cc1noc(C)c1CN1CCO[C@H]2CN(Cc3cncn3C)C[C@H]21.O=C(O)C(F)(F)F.O=C(O)C(F)(F)F` the “Percent Effect” value was -21.37%. In the case of `CCOc1ccc(CN2CC[C@H]3CC[C@@H](C2)N3)cc1CO`, the “Percent Effect” value is reported as -10.09%. With `COCCN1C[C@H]2CC[C@@H]1CN(Cc1nc3ccccc3n1C)C2` the “Percent Effect” value was 78.75%. `CN(C)[C@@H]1CN(Cc2ccc(O)cc2)C[C@H]1c1cn(C)c2ccccc12.Cl` was tested, and the “Percent Effect” value was 10.72%. In the case of `CCN(Cc1ccc(C(C)=O)cc1)CC1CCOCC1`, the “Percent Effect” value is reported as 5.377%. In the case of `O=C(O)C(F)(F)F.O=C(c1cc[nH]n1)N1CCc2onc(COc3cccnc3)c2C1`, the “Percent Effect” value is reported as 4.696%. In the case of `Fc1ccc(-c2nc(CNCCn3cccn3)cs2)cc1`, the “Percent Effect” value is reported as 66.63%. In the case of `COc1cccc(CN2C[C@@H]3COC[C@]3(CNC(=O)C3CC3)C2)c1.O=C(O)C(F)(F)F`, the “Percent Effect” value is reported as 18.07%. For `COc1ccc(C2CCCCCN2S(=O)(=O)N(C)C)cc1` (stereo not given), the “Percent Effect” value was 68.3%. With `CC(=O)N1[C@H](Cn2cncn2)C[C@@H]2CN(S(C)(=O)=O)CC[C@@H]21` the “Percent Effect” value was -11.62%. In the case of `Cc1ccc(-c2nc(CN3CCOC(Cn4cccn4)C3)no2)cc1` (stereo not given), the “Percent Effect” value is reported as 60.58%. In the case of `COC(=O)CNC(=O)CC1COc2ccc(C(=O)N(C)C)cc2N1C` (stereo not given), the “Percent Effect” value is reported as 7.778%. For `Cc1cc(C(F)(F)F)nc(CCNC(C)Cn2cncn2)n1` (stereo not given), the “Percent Effect” value was 16.73%. With `Cc1cccc(-c2ccc(C(=O)N3CCN(C(C)C)CC3)c(=O)[nH]2)c1` the “Percent Effect” value was 7.848%. For `Br.O=C(CN(C1=NCCCC1)c1ccccc1)c1ccc2c(c1)OCCO2`, the “Percent Effect” value was -15.61%. `Fc1cccc(Cl)c1CNCCCOc1ccccn1` was tested, and the “Percent Effect” value was -11.57%. With `CC(C)CCNc1nc(C(=O)NC2CC2)cs1` the “Percent Effect” value was 15.23%. In the case of `COc1c(CNC(c2ccc(F)cc2)c2nccn2C)c(C)nn1C` (stereo not given), the “Percent Effect” value is reported as -11.67%. For `COCC1N(C(=O)c2ccco2)[C@H]2CC[C@]1(O)CC2` (stereo not given in full), the “Percent Effect” value was 16.02%. In the case of `CC(C)c1cnc(CNc2c(F)cccc2-n2cccn2)o1`, the “Percent Effect” value is reported as 8.854%. In the case of `CCCc1noc(CCC(=O)NC(C)c2nnc3n2CCCCC3)n1` (stereo not given), the “Percent Effect” value is reported as -4.52%. With `Cc1cnc(N2Cc3nccn3CC(Cn3ncccc3=O)C2)nc1.O=C(O)C(F)(F)F` (stereo not given) the “Percent Effect” value was -35.14%. In the case of `O=C1c2cnc(N3CCCC3)nc2CN1C1CCS(=O)(=O)C1` (stereo not given), the “Percent Effect” value is reported as 9.039%. For `Cc1ccc(CN2CCC[C@]3(C(=O)O)CN(C)C[C@@H]3C2)s1.O=C(O)C(F)(F)F.O=C(O)C(F)(F)F`, the “Percent Effect” value was 10.8%. In the case of `COc1ccc(OC)c([C@@H]2N[C@H](c3nccs3)Cc3ccsc32)c1`, the “Percent Effect” value is reported as 6.308%. `Cc1ccsc1C(=O)Nc1ccc(N2CCC(O)CC2)c(C#N)c1` was tested, and the “Percent Effect” value was 75.65%. `O=C(Cc1ccccn1)N1CCN2C[C@H](Oc3cccc(F)c3)C[C@H]2C1.O=C(O)C(F)(F)F.O=C(O)C(F)(F)F` was tested, and the “Percent Effect” value was -12.23%. In the case of `COCCN(Cc1cc(O)nc2ccccc12)C(=O)NC(C)C`, the “Percent Effect” value is reported as 104.4%. `CCC1=N[C@@]2(CC[C@@H]3CN(Cc4cccc(Cl)c4)C[C@@H]32)C(=O)N1C.O=C(O)C(F)(F)F` was tested, and the “Percent Effect” value was 32.88%. In the case of `Cc1c[nH]c(CN2CCC3(CCCN(Cc4ccc(F)c(F)c4)C3)C2)n1` (stereo not given), the “Percent Effect” value is reported as 58.72%. `COc1cccc(CN2C[C@@H]3COC[C@]3(COCc3ccccn3)C2)c1.O=C(O)C(F)(F)F.O=C(O)C(F)(F)F` was tested, and the “Percent Effect” value was -27.12%. In the case of `CCC(C)NS(=O)(=O)Cc1cccc(NC(=O)C2=CCCC2)c1` (stereo not given), the “Percent Effect” value is reported as 26.24%. `CCc1nc(NCc2ccccn2)c2c(n1)c(C)nn2C` was tested, and the “Percent Effect” value was -15.98%. For `COCCN(C/C=C/c1ccccc1)Cc1ccccn1`, the “Percent Effect” value was 61.37%. For `CNC(C(=O)OC)c1cc(F)ccc1F.Cl` (stereo not given), the “Percent Effect” value was 1.092%. In the case of `CC(C)Cc1ncc2c(n1)CN(c1nccc(NC(C)C)n1)C2`, the “Percent Effect” value is reported as 83.11%. `CC(c1ccc(F)cc1)N1CCN(Cc2nccn2C)CC1` (stereo not given) was tested, and the “Percent Effect” value was -10.33%. `NC(=O)N1CCCC(C(=O)NCc2ccccc2OC(F)(F)F)C1` (stereo not given) was tested, and the “Percent Effect” value was 35.38%. `Cl.Cn1ccnc1C1(O)CCN(C(=O)CCc2ccccc2)CC1` was tested, and the “Percent Effect” value was 1.719%. For `Cc1nccc(CN2CC[C@H](Oc3cccc(F)c3)[C@@](C)(O)C2)n1`, the “Percent Effect” value was -10.08%. With `CN(C)C(=O)CCCNc1ncc2c(n1)CCN2c1ccccc1` the “Percent Effect” value was 14.48%. For `O=C(N1CCCC1)N1CCC2(CC1)CN(c1cccnc1)C(=O)CO2.O=C(O)C(F)(F)F`, the “Percent Effect” value was -4.597%. For `Cn1ccc(C(=O)N2C[C@@H]3OCCN(c4ncccn4)[C@@H]3C2)n1.O=C(O)C(F)(F)F`, the “Percent Effect” value was -20%. `OCC1N(Cc2ccc(F)cc2)[C@H]2CC[C@]1(O)CC2` (stereo not given in full) was tested, and the “Percent Effect” value was 36.63%. With `Cc1nccc(-c2cccc(-c3ccn(CC4CCNC4)n3)c2)n1` (stereo not given) the “Percent Effect” value was -11.22%. For `Cc1cc(CCC2CN(CC3(O)CCCCC3)CCO2)ncn1` (stereo not given), the “Percent Effect” value was -44.25%. With `Cc1cc(Cl)ccc1-n1ncc(C(=O)N(C)CCc2ccccn2)c1N` the “Percent Effect” value was 67.07%. `O=C1N(Cc2ccccc2F)CCCC12CCN(C1CCSCC1)C2` (stereo not given) was tested, and the “Percent Effect” value was 35.05%. With `CC(NCc1ccc(OCc2nccn2C)cc1)c1cccnc1` (stereo not given) the “Percent Effect” value was -26.18%. `COCCC(=O)N1CCC(c2cncc(Oc3cccnc3)n2)CC1` was tested, and the “Percent Effect” value was 51.38%. For `Cc1ccc(CN2CCOCC3(CCN(Cc4cccs4)C3)C2)o1.O=C(O)C(F)(F)F.O=C(O)C(F)(F)F` (stereo not given), the “Percent Effect” value was -11.36%. In the case of `CC(=O)N1CCC(c2nccnc2Nc2ncc(C)s2)CC1`, the “Percent Effect” value is reported as 55.53%. In the case of `Cc1ccc2c(c1)C(NCc1nnc3n1CCCCC3)CCCO2` (stereo not given), the “Percent Effect” value is reported as -13.54%. In the case of `Cc1ccc(N2C[C@@H]3OCCN(CC4CC4)[C@@H]3C2)nn1.O=C(O)C(F)(F)F`, the “Percent Effect” value is reported as 21.44%. For `Cc1nc2cc(-c3nccn3C)nn2c(N2CCC(O)CC2)c1C.Cl`, the “Percent Effect” value was 0.7953%. `CCCC(=O)N1CCCC(c2cc3cccnc3c(O)n2)C1` (stereo not given) was tested, and the “Percent Effect” value was -27.54%. In the case of `CCC(CNC(=O)c1ccc(=O)[nH]n1)N1CCc2ccccc2C1` (stereo not given), the “Percent Effect” value is reported as -4.669%. For `CN(Cc1nc2ccccc2c(=O)[nH]1)C1CC(=O)N(C2CC2)C1=O` (stereo not given), the “Percent Effect” value was 51.11%. For `NC(=O)C1Cn2ccnc2C2(CCN(C(=O)NC3CCCC3)CC2)O1.O=C(O)C(F)(F)F` (stereo not given), the “Percent Effect” value was 2.522%. In the case of `CS(=O)(=O)CCC(=O)NC1(c2cccc(C(F)(F)F)c2)CCC1`, the “Percent Effect” value is reported as -20.78%. In the case of `Cc1c(CN2CC[C@@H](N3CCC(O)CC3)[C@H](O)C2)[nH]c2ccc(Cl)cc12`, the “Percent Effect” value is reported as 15.96%. With `O=C(O)C(F)(F)F.O=C(c1cnccn1)N1CC2(CCN(Cc3ccsc3)C2)C1` the “Percent Effect” value was -14.16%. In the case of `O=S(=O)(NCCNc1cc(-n2cccn2)ncn1)c1cccs1`, the “Percent Effect” value is reported as -0.2009%. `Cc1cc(NC2CCCN(Cc3ccc(F)cc3)C2)n2nc(C)cc2n1` (stereo not given) was tested, and the “Percent Effect” value was 55.79%. With `Cc1nc(CN2CCc3ncnc(-c4ccc(F)cc4)c3CC2)cs1.O=C(O)C(F)(F)F` the “Percent Effect” value was -9.802%. In the case of `c1cnc(N2CCCC(c3cncc(-n4ccnc4)n3)C2)nc1` (stereo not given), the “Percent Effect” value is reported as -40.48%. `Cc1ccc2nc(C3CCN(CC4CC4)CC3)nn2c1.O=C(O)C(F)(F)F` was tested, and the “Percent Effect” value was -35.41%. In the case of `CNC(=O)C1CN(c2ccc(F)cc2)CCN1.Cl` (stereo not given), the “Percent Effect” value is reported as -9.726%. `CCOc1cccc2c1OCC(=O)N(c1ccc(N(C)C)cc1)C2` was tested, and the “Percent Effect” value was 78.25%. `Cc1ccc(-c2cc(C(=O)NCCC3=CCCCC3)[nH]n2)o1` was tested, and the “Percent Effect” value was 46.03%. For `COc1ccc(OC)c(NC(=O)N2CCCC2c2ccco2)c1` (stereo not given), the “Percent Effect” value was 25.75%. `Cc1oncc1C(=O)N[C@@H]1CN(Cc2ccoc2)C[C@@H]2CCCO[C@@H]21.O=C(O)C(F)(F)F` was tested, and the “Percent Effect” value was 44.61%. With `CCOc1ncccc1NC(=O)c1cc(C)sc1C` the “Percent Effect” value was 19.66%. For `C[C@H]1C(=O)NC[C@H]2CN(CCc3ccccc3)C[C@H]21.O=C(O)C(F)(F)F`, the “Percent Effect” value was -3.474%. `Cc1ccc(N2CCCC3(COCCN(c4ccccn4)C3)C2)nn1.O=C(O)C(F)(F)F` (stereo not given) was tested, and the “Percent Effect” value was -19.77%. For `CCOc1ccc2nc(CN3CCOC(CN)C3)ccc2c1` (stereo not given), the “Percent Effect” value was 16.64%. `CC(C)N1CCO[C@H]2CN(C(=O)c3ccccn3)C[C@H]21.O=C(O)C(F)(F)F.O=C(O)C(F)(F)F` was tested, and the “Percent Effect” value was -26.06%. With `COCC(=O)N(C)Cc1nc(N2CCCC2)ncc1-c1ccncc1.Cl` the “Percent Effect” value was -16.19%. In the case of `Cc1ccc2c(n1)N(CC1CC1)CCN(C(=O)c1ccncc1F)C2.O=C(O)C(F)(F)F.O=C(O)C(F)(F)F`, the “Percent Effect” value is reported as -13.11%. With `COCCN1C[C@@H]2CCCO[C@@H]2[C@H](N(C)Cc2ccco2)C1.O=C(O)C(F)(F)F.O=C(O)C(F)(F)F` the “Percent Effect” value was 1.752%. For `COc1ccc2c(c1)CN(Cc1nc3c(cnn3C)c(=O)[nH]1)CC2`, the “Percent Effect” value was -0.696%. In the case of `CC(C)c1cc(NCC(O)c2ccccn2)n2nccc2n1` (stereo not given), the “Percent Effect” value is reported as 105.1%. In the case of `CCC(=O)N1CCN(C(=O)CCn2cccn2)CC1`, the “Percent Effect” value is reported as 10.75%. In the case of `COc1cc(C(=O)Nc2nc(C)no2)cc(Cl)c1OC`, the “Percent Effect” value is reported as 101%. With `COc1ccc(-c2cc3nn(CC(N)=O)c(=O)n3c(C)n2)cc1` the “Percent Effect” value was 28.25%. For `COCC(=O)N1CCN(Cn2nc(C)c(Br)c2C)CC1`, the “Percent Effect” value was -1.426%. `Cc1nnc(CN(C)C2CCN(Cc3nc4ccccc4n3C)C2)o1` (stereo not given) was tested, and the “Percent Effect” value was 28.12%. In the case of `c1ccc(Cn2ccnc2CNC2CCCOc3ccccc32)cc1` (stereo not given), the “Percent Effect” value is reported as 104.4%. With `O=C(O)C(F)(F)F.O=C(O)C(F)(F)F.O=C1[C@@H]2CCN(Cc3ccoc3)C[C@@H]2OCCN1Cc1cccnc1` the “Percent Effect” value was -189.5%. For `CC(C)C1Nc2ccccc2C(=O)N1CC(=O)Nc1nc2c(s1)CCC2` (stereo not given), the “Percent Effect” value was -0.3209%.
